Hits are enriched below; roughly 2.8% of the tested compounds scored in any of these assays.
S2 tox – cell viability loss in ATXN counter-screen. S2 cells (HEK-293 line with an ATXN2-luciferase reporter) viability, CellTiter-Fluor protease fluorescence, 24 h. hit rate 0.49% among 400,000. AID 651635. Potency, µM (highest dose often 56.7 µM), hits mostly cytotoxic; note: nearly all actives have a fitted effect of over 40% in size
TGFb SMAD3 inh – TGF-b pathway inhibition; HepG2 CAGA-GFP TGF-b/SMAD3 reporter, GFP fluorescence, 18 h; TGF-beta stimulated, 500 pg/mL final; Potency, µM (top dose mostly 46.1 µM), without a hit: top-dose activity, negative = inhibition, usual class: inhibitors; hit rate 1.2% among 410,000; AID 588855; note: % is set by controls: 0 for no effect and ±100 for the full control effect; nearly all actives have a fitted effect of over 65% in size
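Inhibition of TGF-beta-driven CAGA-GFP reporter expression in HEPG2 cells is measured by cellular GFP fluorescence after 18 h stimulation with 500 pg/mL recombinant TGF-beta in 1% FBS medium at 37 degrees C.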
ATXN2 expr inh – inhibitors of ATXN2 expression; Potency, µM (series often up to 57 µM), without a hit: top-dose activity change, negative = inhibition, usual class: inhibitors; AID 1745845; HEK-293 ATXN2-luciferase reporter, luminescence, 24 h; hit rate 0.72% among 360,000; note: % is set by controls: 0 for no effect and ±100 for the full control effect; nearly all actives have a fitted effect of over 55% in size
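qHTS (up to 57 uM final) was run with 24 h compound exposure of reporter cells at 37 °C. Each well was multiplexed: SteadyGlo luminescence measured ATXN2-luciferase expression after a fluorogenic Gly-Phe-AFC viability readout (25 uM final).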
HTT cytoprotect – protects HTT-Q103 PC12 cells, measured by ATP; PC12 HTT-Q103 induced, cytoprotection, ATP luminescence, 40 h; Potency, µM (titrated, usually from 56.4 µM), without a hit: cytoprotection (ATP increase), usual class: activators; hit rate 0.14% among 230,000; note: % of control where 0% means no effect; nearly all actives have a fitted effect of over 45% in size
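Readout: ATPlite luminescence (ATP level). Model: stable PC12, inducible Htt exon1 Q103-GFP. Inducer: tebufenozide, 100 nM final. Compounds: dose series. No G418 in medium.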
HepG2 tox-1 – HepG2 cytotoxicity, counter-screen for TGF-b inhibitors; AID 588856; hit rate 0.76% among 410,000; HepG2 CAGA-GFP viability, ATP luminescence, 18 h; Potency, µM (doses to about 46.1 µM), for the others: at the top dose activity change, negative = cytotoxicity, most hits filed as cytotoxic
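HepG2 CAGA-GFP cells (1000/well, DMEM with 1% FBS) received compound, then TGF-beta at 500 pg/mL final, and were incubated 18 hours at 37 degrees C. Viability was read by CellTiter-Glo luminescence. Media-only wells were set as complete cell-killing and DMSO as no toxicity.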
HTT aggregate – inhibitors of mutant huntingtin aggregate formation in PC12 cells; hit rate 1.1% among 220,000; Potency, µM (highest dose often 46.1 µM), for the others: at the highest dose activity change, negative = inhibition, most hits filed as inhibitors; PC12 HttQ103-GFP aggregates, Acumen cytometry, 40 h; note: % is set by controls: 0 for no effect and ±100 for the full control effect; nearly all actives have a fitted effect of over 60% in size
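Quantitative HTS on tebufenozide-induced (100 nM) PC12 cells stably expressing polyQ103 Huntingtin exon 1–GFP. Reduction of bright GFP aggregates, detected by laser scanning cytometry after lysis, identified actives across the titration.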
TGFb CAGA inh – TGF-b pathway inhibition, cherry-pick retest; shares compounds with TGFb SMAD3 inh; HepG2 CAGA-GFP TGF-b reporter, GFP fluorescence, 18 h; cells stimulated with TGF-beta, 500 pg/mL; Potency, µM (top dose mostly 46.1 µM), for inactives: at the top dose activity, negative = inhibition, usual class: inhibitors; hit rate 63% among 1,600; note: % is set by controls: 0 for no effect and ±100 for the full control effect; nearly all actives have a fitted effect of over 65% in size
HepG2 tox-2 – toxic to HepG2 cells in TGF-b counterscreen | shares compounds with TGFb SMAD3 inh | HepG2 CAGA-GFP viability, ATP luminescence, 18 h; cells stimulated with TGF-beta, 500 pg/mL | Potency, µM (top dose mostly 46.1 µM), without a hit: at the top dose activity, negative = cytotoxicity, usual class: inhibitors | hit rate 27% among 1,600 | AID 720535; note: % is set by controls: 0 for no effect and ±100 for the full control effect; nearly all actives have a fitted effect of over 70% in size
CCL64 TGFb inh – orthogonal confirmation of TGF-b inhibitors in CCL64 cells; shares compounds with TGFb SMAD3 inh; CCL64 CAGA-GFP reporter, TGF-b stimulated, GFP fluorescence, 18 h; Potency, µM (series often up to 46.1 µM), without a hit: top-dose activity, negative = inhibition, hits mostly inhibitors; hit rate 41% among 1,600; AID 720536; note: nearly all actives have a fitted effect of over 65% in size
TGFb COP inh – validation of TGF-b inhibitors in HepG2 COP promoter reporter; shares compounds with TGFb SMAD3 inh; HepG2 COP-GFP TGF-b reporter, GFP fluorescence, 18 h; cells stimulated by added recombinant TGF-beta; Potency, µM (doses to about 46.1 µM), inactives show top-dose activity, negative = inhibition, hits mostly inhibitors; hit rate 3% among 1,600; AID 720537; note: nearly all actives have a fitted effect of over 70% in size
* hit, by the source's call; i = inactive; ? = inconclusive; / = no result shown; [ ] = another dose, or the depositor's remark. Calls come from the whole dose curve; as a rule, active = well fitted curve in the direction sought with a large enough effect; inconclusive = small, poorly fitted or top-dose-only effect, or another doubt; inactive = no such curve, though single readings can be large; an effect the other way counts as inactive or inconclusive. Potency is the fitted concentration of half-maximal effect.

SMILES	S2 tox	TGFb SMAD3 inh	ATXN2 expr inh	HTT cytoprotect	HepG2 tox-1	HTT aggregate	TGFb CAGA inh	HepG2 tox-2	CCL64 TGFb inh	TGFb COP inh
CC(=O)/C=C/C=C1/C2CCC(C2)C1(C)C (stereo unspecified)	i	/	-5%	/	/	/	/	/	/	/
CC(C)c1ccccc1NC(=O)Cn1c(/C=C/c2ccccc2)nc2ccccc21	?	10µM*	-15%	-8%[10 µM]	13µM*	-17%[9.22 µM]	-24%	?	?	-10%
CCCC[C@@H](C=O)NC(=O)[C@H](CC(C)C)NC(=O)OCc1ccccc1	/	/	/	-98%	/	/	/	/	/	/
CC(C)C[C@@H](CN1CCCC1CN1C(=S)NC[C@@H]1Cc1ccc(O)cc1)N1C[C@H](Cc2ccc(O)cc2)N(CC2CCCCC2)C1=S (stereo partly specified)	?	10µM*	?	/	-100%	/	8.2µM*	?	?	?
CN(C)CCCN(C(=O)CCOc1ccccc1)c1nc2ccc(F)cc2s1	?	3.5µM*	/	-176%	-125%	?	15µM*	?	8.2µM*	?
Cc1cc(NC(=O)Nc2ccc(N(C)C)cc2)c2cc(F)cc(F)c2n1	/	/	?	-36%	/	/	/	/	/	/
O=C(c1ccco1)N1CCCC(c2nc(-c3ccc(S(=O)(=O)NCc4ccccc4)cc3)no2)C1 (stereo unspecified)	?	?	28µM*	27%[10 µM]	-69%	?	15µM*	?	-22%	41%
Nc1ccc(/C=C/c2ccc3cccnc3c2)cc1	/	-9%	/	/	-12%	/	/	/	/	/
CC(=O)N1CCc2c(sc(NC(=O)c3ccc([N+](=O)[O-])o3)c2C#N)C1	?	5.6µM*	-16%	-108%	-31%	5%[9.22 µM]	4.1µM*	3.3µM*	10µM*	?
Cc1ccccc1C(=O)N1CCN(c2ccc(NC(=O)CSc3ccc(Cl)cc3)cc2)CC1	i	4.5µM*	?	-48%	-4%	?	4.1µM*	?	?	14%
Cc1cc(Nc2cccc(C(F)(F)F)c2)nc2ccc(NC(=O)Cc3ccc(Cl)cc3)cc12	i	?	20µM*	/	10µM*	/	/	/	/	/
COc1ccc(OC2C(O)COC2/C=C/C#Cc2ccc(F)cc2F)cc1 (stereo unspecified)	/	/	/	-14%[10 µM]	/	/	/	/	/	/
CCn1cc(C(=O)NCc2ccncc2)c(=O)c2cc(F)c(N3CCN(C(=O)c4ccco4)CC3)cc21	i	-18%	0%	-2%[10 µM]	-7%	-6%[9.22 µM]	/	/	/	/
Cn1cc([N+](=O)[O-])c(C(=O)Nc2sc3c(c2C#N)CCC3)n1	i	8.9µM*	/	/	17%	/	13µM*	7.3µM*	2%	70%
CCOC(=O)N1CCN(S(=O)(=O)c2ccc(C(=O)NNc3nc4c(C)cccc4s3)cc2)CC1	i	?	?	/	-31%	?	/	/	/	/

Screening data deposited in PubChem by National Center for Advancing Translational Sciences (NCATS).
